This passage reports Potency results from PubChem BioAssay AID686979 (National Center for Advancing Translational Sciences (NCATS), 2013).

In all, about 420,000 compounds went through this assay and about 50,000 (12%) were called active. Where a call stands in place of a potency, no number is given. Not shown: some 26% with an inconclusive outcome. Calls follow the shape of the dose curve; as a rule, active = well fitted inhibition curve with a large enough effect; inconclusive = small, poorly fitted or top-dose-only effect; inactive = flat fitted curve, though single readings scatter. Many of the other results were omitted from the sample, so actives are more common in it than they were.
Potency is read from the fitted curve at half-maximal effect.

The nature of the assay: qHTS for Inhibitors of human tyrosyl-DNA phosphodiesterase 1 (TDP1): qHTS in cells in presence of CPT. Also: nearly all actives have a fitted effect of over 55% in size. The following applies: chicken DT40 Tdp1-/-;hTDP1 cells + 20 nM CPT, ATP luminescence, 48 h; series mostly up to 46.2 µM. Summed up:
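Chicken DT40 Tdp1-/- cells stably complemented with human TDP1 were seeded at 400 cells/well in medium containing 20 nM camptothecin, exposed to pin-transferred compounds, and grown at 37 °C for at least 48 hr. Viability was read as ATP luminescence.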
For orientation: In qHTS, concentration-response curves come from the screen itself.
As for `COc1ccc(-c2cc(=O)oc3cc(OC(C)C(=O)NCC4CCC(C(=O)O)CC4)ccc23)cc1` (stereo not drawn), the Potency entry is “inactive”.

Consider `CCN(CCCNC(=O)Cn1ncc2c([nH]c3ccccc32)c1=O)c1cccc(C)c1`, for which the Potency entry is “inactive”.

With `CCc1ccc(OCCCn2c(CCCNC(=O)C3CCCCC3)nc3ccccc32)cc1`, the Potency was 8.91 µM (active).

Consider `CN1CCN(S(=O)(=O)c2ccc(N3CCN(c4ccccc4O)CC3)c([N+](=O)[O-])c2)CC1`, for which the Potency was 23.1 µM (active).

In the case of `CC(=O)O[C@H]1c2ccccc2-c2ccccc2[C@@H]1OC(C)=O`, the Potency result was “inactive”.

Turning to `Cc1ccc(S(=O)(=O)N2CCCCC2)cc1NC(=O)CCNC(=O)c1ccccc1`, the Potency entry is “inactive”.

For `Cc1ccc(S(=O)(=O)Nc2nc3ccccc3s2)cc1[N+](=O)[O-]`, the Potency result was “inactive”.

In the case of `COc1ccc(C(=O)Nc2c(Cl)cc(Cl)cc2C(=O)N2CCC(C)CC2)cc1`, the Potency result was “inactive”.

`NC(=O)[C@H]1CC2(CC(c3cccc(NC(=O)[C@H]4CCC(=O)N4)c3)=NO2)CN1C(=O)c1ccccc1C(=O)c1ccccc1` (stereo partly drawn): the Potency result is “inactive”.

As for `CCCCNC(=O)N1CCCC(N(C)CCc2ccc(OC)c(OC)c2)C1` (stereo not drawn), the Potency result was “inactive”.

For `CC[C@H](C)C(=O)N[C@H]1CCCN1C(=O)/C=C/c1ccccc1`, the Potency result was “inactive”.

With `Clc1cccc(N=C2NN=C(c3ccc4c(c3)OCCO4)CS2)c1`, the Potency is 20.6 µM (active).

For `COc1ccc(/C=C(\NC(=O)c2ccc(OC)c(OC)c2)C(=O)NCCc2c[nH]c3ccccc23)cc1`, the Potency entry is “inactive”.

For `COc1cc(C(=O)N2CCC(c3ccncc3)CC2)cc(OC)c1OC`, the Potency result is “inactive”.

For `O=C(O)C(O)[C@@](O)(Cc1ccc(O)cc1)C(=O)O` (stereo partly drawn), the Potency result was “inactive”.

As to `CCOc1ccc(N(CC)C(=O)c2cc3c(=O)oc4ccccc4c3s2)cc1`, the Potency result is “inactive”.

As for `CNS(=O)(=O)c1ccc2c(c1)[nH]c(=S)n2C`, the Potency result is “inactive”.

Consider `COc1ccc(OC)c(S(=O)(=O)Nc2c(C)nn(C)c2C)c1`, for which the Potency entry is “inactive”.

With `Cc1ccc(NC(=O)CCC(=O)N/N=C/c2ccco2)c(C)c1`, the Potency result was “inactive”.

For the compound `CC12CCCCC1=CC(=O)CC2` (stereo not drawn), the Potency result was “inactive”.

As to `Cc1ccc(-c2nc(C#N)c(NCCCn3ccnc3)o2)cc1`, the Potency result was “inactive”.

For `CCN(CC)S(=O)(=O)c1ccc(N2CCCC2)c(NC(=O)c2ccc([N+](=O)[O-])o2)c1`, the Potency was 23.1 µM (active).

On to `C=CCOc1ccccc1/C=N/NC(=O)Cc1ccccc1`, for which the Potency result was “inactive”.

`CC(=O)c1cc(-c2ccccc2)[nH]c1N1CCCC1`: the Potency is 16.4 µM (active).

For `O=C(NN1CCOCC1)c1cccc(F)c1`, the Potency entry was “inactive”.

For `CCOCCCNC(=O)c1cn(CC(C)C)c(=O)c2c1c1ccccc1n2C`, the Potency entry is “inactive”.

For the compound `COc1cccc(C(O)Cc2nc3ccccc3n2C)c1OC` (stereo not drawn), the Potency entry was “inactive”.

As for `O=C(CSc1ccc(-c2ccccc2)nn1)NCC1CCCO1` (stereo not drawn), the Potency result was “inactive”.

With `Cn1c(CCc2ccccc2)nnc1SCC(N)=O`, the Potency entry was “inactive”.

For the compound `Cc1ccccc1N1CCN(CCCN2C(=O)C3CCCCN3C2=O)CC1` (stereo not drawn), the Potency entry was “inactive”.

With `COc1ccc(CN2CN(C3CCCC3)CSC2=S)cc1`, the Potency was 5.17 µM (active).

Regarding `Clc1cccc(Cl)c1Cn1nnc(-c2cccs2)n1`, the Potency entry was “inactive”.

Regarding `COc1ccc(CN2CCC(C)(Oc3cccc(F)c3)C2)c2ccccc12` (stereo not drawn), the Potency was 23.1 µM (active).

On to `Cc1cc(-c2ccc(S(=O)(=O)N3CCc4ccccc4C3)s2)on1`, for which the Potency entry was “inactive”.

For `Cc1cccc(NC(=O)CSc2nc3c(oc4ccccc43)c(=O)n2-c2ccc(F)cc2)c1`, the Potency entry is “inactive”.

Take `Cn1c(CNC(=O)C(C)(C)C)nc2ccccc21`: the Potency entry is “inactive”.

Consider `Cc1csc(=NC(=O)c2ccccc2)n1CCO`, for which the Potency entry was “inactive”.

For `CCOC(=O)CSc1nc2sc3c(c2c(=O)[nH]1)CC(C)(C)OC3`, the Potency entry is “inactive”.

For the compound `COc1ccc2nc(Nc3nc(-c4cc5ccccc5oc4=O)cs3)sc2c1`, the Potency was 5.8 µM (active).

As to `CC(C)CNC(=S)NNC(=O)c1nn(C)cc1Cl`, the Potency result is “inactive”.

In the case of `COc1cc(CNCc2ccc3c(c2)OCO3)c([N+](=O)[O-])cc1OC`, the Potency entry is “inactive”.

Regarding `CCCCCC(=O)N1C[C@H](O)[C@@H](n2cc(COC(=O)c3ccccc3)nn2)C[C@@H]1c1ccc(C)cc1`, the Potency is 0.82 µM (active).

With `CCCCn1c(N)c(N(CC(C)C)C(=O)c2cccc(S(=O)(=O)N3CCN(C(C)=O)CC3)c2)c(=O)[nH]c1=O`, the Potency result is “inactive”.

In the case of `O=C(c1ccco1)N1CCN(C(=O)C2CCCN(S(=O)(=O)c3cccc4nsnc34)C2)CC1` (stereo not drawn), the Potency result is “inactive”.

Consider `Cc1nn(C(=O)c2ccoc2C)c(N)c1-c1ccccc1`, for which the Potency result was “inactive”.

As to `CCCCOc1ccc(C(=O)NCc2ccncc2)cc1`, the Potency entry is “inactive”.

In the case of `Cc1cccc(C(=O)NNC(=O)CSc2nnc(C(C)C)n2C)c1`, the Potency entry is “inactive”.

Regarding `CCOC(=O)c1cnc2c(C)cc(C)cc2c1Nc1ccc(N2CCOCC2)cc1`, the Potency is 25.9 µM (active).

On to `COc1cccc(NC(=O)c2ccccc2N(Cc2ccccc2)S(C)(=O)=O)c1`, for which the Potency entry is “inactive”.

As for `CCn1c(SCC(=O)Nc2ccc3c(c2)OCCO3)nnc1C(C)C`, the Potency result was “inactive”.

With `C=CCNC(=O)c1ccc2c3n(nc2c1)-c1ccc(C)cc1CO3`, the Potency was 20.6 µM (active).

As for `CC1=C(C(=O)Nc2cccc(C(=O)NCC(C)c3ccccc3)c2)SCCO1` (stereo not drawn), the Potency is 16.4 µM (active).

`O=C(NNc1nc(N2CCCC2)nc(N2CCCC2)n1)c1ccccc1`: the Potency entry is “inactive”.

Consider `Cc1ccc(S(=O)(=O)N(C)c2ccc(OCC(=O)OCC(=O)N(CC#N)c3ccccc3)cc2)cc1`, for which the Potency result was “inactive”.

`Cc1nnc(NC(=O)CCCOc2ccccc2)s1`: the Potency entry is “inactive”.

As to `O=C(Nc1ccc2c(c1)OCCO2)c1cnccn1`, the Potency result was “inactive”.

Consider `COc1ccc(NC(=O)C2=NNC(=O)CC2)cc1S(=O)(=O)N1CCCCC1`, for which the Potency result is “inactive”.

In the case of `O=C(Nc1nnc(-c2ccc(Cl)cc2)o1)c1ccccc1Br`, the Potency is 23.1 µM (active).

As for `CCc1ccccc1NC(=O)CN(C)C(=O)c1cc(C2CC2)nn1-c1ccccc1`, the Potency result was “inactive”.

On to `Cc1nc(=O)c(-c2ccccc2)c(C)n1-c1ccc(Br)cc1`, for which the Potency result is “inactive”.

Take `O=C(NCCN1CCOCC1)/C(=C/c1ccc(F)cc1)NC(=O)c1ccccc1`: the Potency entry was “inactive”.

Regarding `Nc1ccc(-n2nncc2-c2ccco2)cc1`, the Potency entry was “inactive”.

For `CCCS(=O)(=O)NC(=O)C1(C)CCN(C(=O)c2sccc2C)C1` (stereo not drawn), the Potency result was “inactive”.

Turning to `Cc1sc2ncn(CC(=O)NCCN(C)C)c(=O)c2c1S(=O)(=O)N1CCC(C)CC1`, the Potency entry was “inactive”.

On to `Cc1ccc(N(Cc2cc3ccccc3[nH]c2=O)C(=O)c2cccs2)cc1`, for which the Potency entry was “inactive”.

For `CCOC(=O)C1CCN(C(=O)Nc2ccc(C)c(Cl)c2)CC1`, the Potency entry was “inactive”.

On to `CCc1ccc(C(=O)OCC(=O)Nc2cccc(S(=O)(=O)NC3=NCCCCC3)c2)cc1`, for which the Potency entry is “inactive”.

Take `CCOC(=O)c1ccc(NC(=O)Cn2nnc(-c3ccc(C)cc3)n2)cc1`: the Potency entry is “inactive”.
